Compounds without any hit were thinned out: in the full panel of roughly 83,000, 20% have a hit.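 Results are percent growth after 48 hours of single-concentration exposure. 100 means growth as in untreated cells, lower positive values show inhibition; negative values down to -100 show cell death.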 Unmarked numbers belong to inactive results. Active and inactive are the calls of the source. The calls were made as follows: active = growth percent below 10; inactive = the rest.

Test systems include HCT-15 colon; SNB-75 CNS; SNB-19 CNS; U251 CNS; PC-3 prostate; SK-MEL-5 melanoma; UACC-62 melanoma; LOX IMVI melanoma; SK-MEL-28 melanoma.
Holding throughout (experiment): NCI-60 one-dose screen, 48 h (100 = growth as untreated, 0 = no growth, -100 = all killed)
Holding throughout (settings): 10 µM

As to `CCc1nn2c(-c3cc(OC)c(OC)c(OC)c3)c(-c3cc(OC)c(OC)c(OC)c3)nc2s1`, the growth with HCT-15 colon is 77.9%; with SNB-75 CNS it was -25.6% (active); in the experiment on SNB-19 CNS, 61.9%; in the experiment on U251 CNS, 58.1%; with PC-3 prostate, 82.9%; in the experiment with SK-MEL-5 melanoma it was 89.7%. Moreover, the growth in the experiment with UACC-62 melanoma is 63.1%; in the experiment on LOX IMVI melanoma, 85.1%; in the experiment on SK-MEL-28 melanoma it was 85.8%.

As to `COc1ccc(-c2nnc(SC/C(=N\O)c3ccccc3)o2)cc1`, the growth with HCT-15 colon was 97.5%; in the experiment on SNB-75 CNS, 106%; in the experiment with SNB-19 CNS it was 99.7%; with U251 CNS, 103%; with PC-3 prostate it was 86.8%; with SK-MEL-5 melanoma, 97.1%. In addition, the growth was 81% in the experiment with UACC-62 melanoma, 95.1% in the experiment on LOX IMVI melanoma and 94.3% with SK-MEL-28 melanoma.

Turning to `CCC(O)c1ccc(Br)cc1NC(=O)c1cccc(Cl)c1` (configuration not stated), the growth in the experiment with HCT-15 colon is 28.5%; in the experiment with SNB-75 CNS, 38.8%; in the experiment on SNB-19 CNS, 21.2%; with U251 CNS, 11.7%; in the experiment with PC-3 prostate it was 34.2%; with SK-MEL-5 melanoma it was 10.7%. The growth in the experiment with UACC-62 melanoma is -27.5% (active); in the experiment on LOX IMVI melanoma it was 0.289% (active); in the experiment on SK-MEL-28 melanoma it was 29.3%.

Consider `COc1ccccc1CNCCCN1C(=O)c2ccc3c4c(ccc(c24)C1=O)C(=O)N(CCCNCCNCCCN)C3=O`, for which the growth in the experiment on HCT-15 colon was 90%; in the experiment on SNB-75 CNS it was 28.4%; with SNB-19 CNS it was 10.3%; with U251 CNS it was -1.05% (active); in the experiment with PC-3 prostate, 42.1%; with SK-MEL-5 melanoma, -31.7% (active). Further, the values for the growth in the experiment with UACC-62 melanoma, with LOX IMVI melanoma and in the experiment with SK-MEL-28 melanoma were 23.5%, 6.84% (active) and 25.4%, respectively.

Take `Nc1cc2c(cc1Cl)-c1ccc(Cl)cc1C2=O`: the growth is 99.7% in the experiment on HCT-15 colon; 89.7% in the experiment on SNB-75 CNS; 98.7% in the experiment with SNB-19 CNS; 91.1% in the experiment with U251 CNS; 94.2% with PC-3 prostate; 108% in the experiment on SK-MEL-5 melanoma. The growth in the experiment on UACC-62 melanoma was 95.7%; in the experiment on LOX IMVI melanoma, 95.1%; with SK-MEL-28 melanoma, 109%.

On to `CNC(=O)c1cc(Oc2ccc(NC(=O)Nc3ccc(Cl)c(OC(C)C)c3)c(F)c2)ccn1`, for which the growth is 41.4% in the experiment with HCT-15 colon; 75.3% in the experiment with SNB-75 CNS; 66.3% in the experiment on SNB-19 CNS; 58.8% in the experiment on U251 CNS; 32.4% with PC-3 prostate; 4.12% (active) in the experiment with SK-MEL-5 melanoma. The values for the growth in the experiment on UACC-62 melanoma and in the experiment with SK-MEL-28 melanoma were 34.2% and 70.7%, respectively.

As to `CCOC(=O)c1cc(-c2ccccc2)nc(N)n1`, the growth was 94.9% in the experiment with HCT-15 colon; 84.7% in the experiment on SNB-75 CNS; 92% in the experiment on SNB-19 CNS; 98.3% in the experiment on U251 CNS; 96.6% with PC-3 prostate; 100% with SK-MEL-5 melanoma. Also, the growth with UACC-62 melanoma is 99.9%; with SK-MEL-28 melanoma it was 111%.

With `Nc1ncncc1-c1ccc(F)cc1`, the growth in the experiment on HCT-15 colon is 103%; in the experiment on SNB-75 CNS it was 85.3%; with SNB-19 CNS it was 106%; with U251 CNS, 103%; in the experiment with PC-3 prostate, 103%; in the experiment with SK-MEL-5 melanoma it was 104%. For the same compound, the growth was 107% with UACC-62 melanoma, 98.7% in the experiment on LOX IMVI melanoma and 115% in the experiment on SK-MEL-28 melanoma.

`Fc1ccc(-c2cc(C(Cl)Cl)no2)cc1`: the growth was 96.9% with HCT-15 colon; 72.4% in the experiment on SNB-75 CNS; 94.7% in the experiment with SNB-19 CNS; 108% in the experiment on U251 CNS; 93% in the experiment on PC-3 prostate; 94.3% with SK-MEL-5 melanoma. The growth with UACC-62 melanoma was 92.8%; in the experiment with LOX IMVI melanoma, 101%; in the experiment on SK-MEL-28 melanoma, 109%.

In the case of `CCCCCCCCCCSC(=N)N` (tested in a mixture with another compound), the growth in the experiment on HCT-15 colon was 12%; in the experiment with SNB-75 CNS it was 91.2%; in the experiment with SNB-19 CNS, 75.8%; in the experiment on U251 CNS, 31.6%; with PC-3 prostate it was 65.5%; in the experiment with SK-MEL-5 melanoma, 80.5%. Also, the figures for the growth with UACC-62 melanoma, in the experiment on LOX IMVI melanoma and in the experiment on SK-MEL-28 melanoma were 9.19% (active), 48.9% and 72.1%, respectively.

On to `CCCCNC(=O)Oc1ccc(/C(=C(\C)c2ccc(OC)cc2)c2ccc(OCCN3CCCCC3)cc2)cc1`, for which the growth in the experiment on HCT-15 colon was 0.377% (active); in the experiment on SNB-75 CNS, 70.6%; with SNB-19 CNS, 69.9%; in the experiment with U251 CNS, 38.9%; in the experiment with PC-3 prostate it was 43.3%; with SK-MEL-5 melanoma it was 44.7%. In addition, the growth with UACC-62 melanoma was 44%; in the experiment on LOX IMVI melanoma it was 20.1%; with SK-MEL-28 melanoma, 2.55% (active).

`CCCCCCCOc1cccc(/C=C2/C(=O)N=C3SCCCN32)c1`: the growth with HCT-15 colon is 60.8%; with SNB-75 CNS, 75.1%; with SNB-19 CNS, 63.4%; in the experiment with U251 CNS, 51%; in the experiment on PC-3 prostate it was 70.4%; with SK-MEL-5 melanoma, 63.7%. For the same compound, the growth was 54.9% in the experiment on UACC-62 melanoma, 44.9% in the experiment with LOX IMVI melanoma and 82.3% in the experiment on SK-MEL-28 melanoma.

Regarding `CCCCOCCOCCOCc1cc2c(cc1Br)OCO2`, the growth with HCT-15 colon is 97.1%; with SNB-75 CNS it was 99.7%; in the experiment with SNB-19 CNS it was 106%; in the experiment with U251 CNS it was 94.9%; in the experiment with PC-3 prostate it was 93.2%; in the experiment on SK-MEL-5 melanoma, 97.8%. The growth in the experiment on UACC-62 melanoma is 89.9%; in the experiment on LOX IMVI melanoma it was 106%; in the experiment on SK-MEL-28 melanoma, 106%.

For `NC1CCC(Nc2nc(NCc3ccc(-c4cccs4)nc3)c3ncn(C4CCCC4)c3n2)CC1` (configuration not stated), the growth is 0.306% (active) with HCT-15 colon; -63.5% (active) in the experiment with SNB-75 CNS; 10.2% in the experiment on SNB-19 CNS; 3.21% (active) with U251 CNS; 1.6% (active) in the experiment on PC-3 prostate; -96.8% (active) with SK-MEL-5 melanoma. The growth with UACC-62 melanoma was -42.4% (active); in the experiment on LOX IMVI melanoma it was -82.1% (active); in the experiment on SK-MEL-28 melanoma it was -62.3% (active).

`Cn1cnc([N+](=O)[O-])c1Sc1nnc(-c2ccccc2)c(-c2ccccc2)n1`: the growth with HCT-15 colon is 56%; with SNB-75 CNS, 100%; with SNB-19 CNS, 109%; with U251 CNS it was 77.7%; in the experiment with PC-3 prostate, 95.5%; with SK-MEL-5 melanoma, 106%. Also, the growth in the experiment with UACC-62 melanoma was 64.3%; with LOX IMVI melanoma, 67.8%; with SK-MEL-28 melanoma it was 76%.

Regarding `Nc1c(C(=O)Nc2ccccc2F)sc2nc3c(cc12)C(=O)CCC3`, the growth in the experiment on HCT-15 colon is 40.2%; in the experiment on SNB-75 CNS it was 13.7%; in the experiment with SNB-19 CNS it was 41.1%; with U251 CNS, 31.6%; in the experiment on PC-3 prostate, 23.4%; in the experiment on SK-MEL-5 melanoma, 17.9%. Also, the results for the growth in the experiment with UACC-62 melanoma, with LOX IMVI melanoma and in the experiment on SK-MEL-28 melanoma were 23.7%, 54.2% and 64.1%, respectively.

The record behind these values is PubChem BioAssay (NCI).
